# Hits are enriched below; roughly 17% of the tested compounds scored in any of these assays.
# TDP1 cell noCPT = qHTS for Inhibitors of human tyrosyl-DNA phosphodiesterase 1 (TDP1): qHTS in cells in absence of CPT; DT40 Tdp1-/- hTDP1 cells, no CPT, ATP luminescence, 48 h; Potency, µM (titrated, usually from 46.2 µM), for inactives: top-dose activity change, negative = growth inhibition, hits mostly inhibitors; hit rate 15% among 420,000; note: % is set by controls: 0 for no effect and ±100 for the full control effect; nearly all actives have a fitted effect of over 55% in size
#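 A cellular qHTS used chicken DT40 cells lacking endogenous Tdp1 but carrying stably transfected human TDP1. Compounds were applied without camptothecin, and cell growth kinetics were judged by ATP-dependent luminescence after ≥48 hr.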
# DT40 TDP1 CPT = DT40-hTDP1 cell growth loss with CPT; chicken DT40 Tdp1-/-;hTDP1 cells + 20 nM CPT, ATP luminescence, 48 h; hit rate 12% among 420,000; Potency, µM (highest dose often 46.2 µM), inactives show at the top dose activity change, negative = growth inhibition, hits mostly inhibitors; note: % is set by controls: 0 for no effect and ±100 for the full control effect; nearly all actives have a fitted effect of over 55% in size
#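 Chicken DT40 Tdp1-/- cells stably complemented with human TDP1 were seeded at 400 cells/well in medium containing 20 nM camptothecin, exposed to pin-transferred compounds, and grown at 37 °C for at least 48 hr. Viability was read as ATP luminescence.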
# ClpP mod = qHTS Assay for Activators of ClpP; ATP-dependent Clp protease proteolytic subunit (Bacillus subtilis (strain 168)), P80244; purified B. subtilis ClpP, FRET peptide cleavage, 20 min; Potency, µM (doses to about 57.5 µM), without a hit: at the top dose activity change, negative = active; hit rate 1.9% among 340,000; AID 651965, 2013; active = well fitted falling curve with a large enough effect; inconclusive = small, poorly fitted or top-dose-only effect; inactive = no such curve, though single readings can be large or run the other way; note: the source files actives as falling curves though it sought activators and does not explain the sign; nearly all actives have a fitted effect of over 65% in size
#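 ClpP 10 microg/mL final, pH 8 Tris/KCl buffer with BSA, glycerol, Tween-20; compound pinned in; FRET-FV substrate; RT 20 min; Ex320/Em430; ΔFRET vs ADEP 5.8 microM, DMSO, no enzyme.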
# TDP1 inh = inhibitors of human tyrosyl-DNA phosphodiesterase TDP1; Q9NUW8; recombinant TDP1, AlphaScreen DNA substrate cleavage; Potency, µM (top dose mostly 130 µM), without a hit: top-dose activity change, negative = inhibition, actives largely listed as inhibitors; hit rate 0.28% among 350,000; AID 485290; note: % is set by controls: 0 for no effect and ±100 for the full control effect; nearly all actives have a fitted effect of over 40% in size
# Target sequence (Q9NUW8 whole entry, looked up): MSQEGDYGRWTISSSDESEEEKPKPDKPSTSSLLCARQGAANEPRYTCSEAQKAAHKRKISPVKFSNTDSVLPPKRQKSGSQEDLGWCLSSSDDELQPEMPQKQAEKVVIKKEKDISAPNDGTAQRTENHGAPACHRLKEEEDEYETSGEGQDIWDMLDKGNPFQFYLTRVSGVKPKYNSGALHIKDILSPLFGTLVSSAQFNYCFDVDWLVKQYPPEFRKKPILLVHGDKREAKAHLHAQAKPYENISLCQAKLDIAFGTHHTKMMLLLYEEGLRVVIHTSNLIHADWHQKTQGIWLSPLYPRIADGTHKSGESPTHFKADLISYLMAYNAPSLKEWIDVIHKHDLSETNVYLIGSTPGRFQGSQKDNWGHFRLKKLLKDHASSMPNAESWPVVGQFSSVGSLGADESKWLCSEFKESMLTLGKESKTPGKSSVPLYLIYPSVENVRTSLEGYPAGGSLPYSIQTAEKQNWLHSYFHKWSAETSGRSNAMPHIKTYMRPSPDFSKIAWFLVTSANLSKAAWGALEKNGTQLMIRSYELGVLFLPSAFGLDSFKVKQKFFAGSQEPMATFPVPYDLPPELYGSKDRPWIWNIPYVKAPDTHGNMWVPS
#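 E. coli-derived human Tdp1, 1 nM final. Cpd preinc 15 min RT; substrate 15 nM final, 5 min RT; AS bead mix 10 ug/ml final, 10 min RT. Signal loss = tyrosine-FITC cleavage. No-enzyme wells = max signal.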
# The depositor's hits bear a star; ? = inconclusive; . = not tested or not shown; [ ] = another dose, or the depositor's remark. Unless noted, calls come from the whole dose curve; as a rule, active = well fitted curve in the direction sought with a large enough effect; inconclusive = small, poorly fitted or top-dose-only effect, or another doubt; inactive = no such curve, though single readings can be large; an effect the other way counts as inactive or inconclusive. Potency is the fitted concentration of half-maximal effect.
SMILES,TDP1 cell noCPT,DT40 TDP1 CPT,ClpP mod,TDP1 inh
Cc1cc(OCC(=O)O)c2c3c(c(=O)oc2c1)CCCC3,-7%,5%,?,0%
COc1ccc(P2(=O)Nc3ccccc3N2)cc1,?,15µM*,0%,-5%
Cc1nnc(NC(=O)c2cccn(Cc3ccccc3F)c2=O)s1,-1%,3%,0%,8%
CS(=O)(=O)c1ccc(C2=C(CNC(=O)c3ccc([N+](=O)[O-])cc3)[C@H]3CC[C@@H](C2)N3Cc2ccccc2)cc1,-26%,-18%,-1%,.
COc1ccc(CCNCc2ccc(C)s2)cc1OC,-15%,1%,.,2%
CC(=O)Cc1c[nH]c2ccccc12,?,?,0%,4%
COc1cccc(NC(=O)c2cccn(Cc3ccccc3C)c2=O)c1,26µM*,?,-9%,-3%
COc1cc(O)c(C(=O)O)c(-c2cc(O)c(O)cc2C)c1,16µM*,4.6µM*,0%,.
CCOC(=O)[C@]12Cc3c(cc(OC)c(OC)c3OC)[C@H]1N(C1CCCCC1)C(=O)c1ccccc12,3.7µM*,2.9µM*,1%,.
O=C(c1ccccc1)c1ccc2nc(N3CCN(c4ccc(F)cc4)CC3)c3nncn3c2c1,8.2µM*,7.3µM*,0%,2%[12.3 µM]
CCCCC(=O)Cl,.,.,.,8%
O=c1[nH]c2ccccc2n1C1CCN(C(c2cccc3ccccc23)c2nnnn2-c2ccc3c(c2)OCCO3)CC1 (configuration not stated),2.6µM*,4.6µM*,-3%,.
O=C(Oc1ccccc1)N1CCC[C@@]2(CCN(C(c3ccccc3)c3ccccc3)C2)C1,-23%,-8%,.,.
CC(C)CN1CCC2(CC1)CCN(C(=O)Oc1ccccc1)CC2,1%,-1%,.,.
COc1ccccc1OCCCn1cc(C(=O)c2ccco2)c2ccccc21,?,18µM*,-4%,0%
Cc1ccc(S(=O)(=O)N2CCCCC2)cc1NC(=O)Nc1ccc(Cl)cc1Cl,?,2.6µM*,-1%,-3%
CN1CC(C(=O)c2cccc(C(F)(F)F)c2)C(c2ccc(Cl)cc2)C1 (configuration not stated),?,23µM*,.,.
Oc1ccc(Cl)cc1Sc1cc(Cl)ccc1O,18µM*,18µM*,.,10%
COc1ccc(-c2ccc3c(c2)CN(C(=O)NC2CCCCC2)Cc2cnnn2-3)cc1,?,?,6%,.
Cc1ccc2c(c1)C1(CCN(CCc3nc(-c4ccccc4)oc3C)CC1)OC(=O)N2,.,.,.,20%
C=CCn1c(O)c(C(C)=NCCc2c[nH]c3ccccc23)c(=O)[nH]c1=O,-8%,18%,-3%,3%
CC[n+]1c(SC)ccc2cc(OC)ccc21,16µM*,?,?,0%
Cc1c(C(=O)NCc2ccc(Cl)c(Cl)c2)sc(=O)n1Cc1ccc(S(=O)(=O)N(C)C)cc1,15µM*,8.2µM*,0%,.
COC(=O)C1=C(c2cccc(OC)c2OC)C[C@@H]2CC[C@H]1N2C(=O)NCC1CC1,.,-20%,-4%,.
Nc1nc2ccc(Cl)cc2c2nc(-c3ccco3)nn12,8.9µM*,6.3µM*,-5%[115 µM],6%[56.1 µM]
SMILES,TDP1 cell noCPT,DT40 TDP1 CPT,ClpP mod,TDP1 inh
CCCN(CC1CC1)CC(O)c1ccccc1 (configuration not stated),18µM*,16µM*,2%,.
N#CC(C#N)=C(C#N)c1ccc(Nc2ccccc2)cc1,?,10µM*,.,.
c1ccc(CCN2CCCCC2)nc1,-8%,9%,.,.
C=CCN,.,.,.,5%
Cc1cc(C)n(-c2nc3nonc3nc2Nc2cccc(C)c2C)n1,?,?,0%,7%
CCOP(=O)(OCC)c1nc(-c2ccc(F)cc2)oc1NCc1ccccc1,-52%,?,4%,3%
